Assay outcomes as filed in PubChem.
This is a sample that favours compounds with a hit; in the whole collection about 4% have one here.
CF NFkB inh – blocks PAF-induced NF-kB reporter in cystic fibrosis cells. inhibition, % at 5 µM. KKLEB NF-kB-GFP reporter, GFP fluorescence overnight. AID 588850. 360,000 compounds, 0.86% hits;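 active = at least 50% inhibition at 5 µM, scaled per plate between neutral and stimulator controls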;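 note: PAF is a Pseudomonas aeruginosa culture filtrate used as stimulus; plate controls were PAF-stimulated DMSO wells for no effect and unstimulated DMSO wells for full effect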
KKLEB cytotox – counter-screen for CF NF-kB inhibitors: cytotoxicity. KKLEB CF airway cells viability, ATPlite luminescence, overnight; active compounds read low; cells stimulated with P. aeruginosa culture filtrate. 360,000 compounds, 0.36% hits. activity change (cytotoxicity), % at 5 µM. AID 602141;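 active = corrected activity change at or below -50% at 5 µM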
TWEAK Fn14 block – blocks TWEAK-Fn14 interaction in a reporter cell assay | inhibition, % at 10 µM | 360,000 compounds, 2% hits | TWEAK-stimulated Fn14 reporter cells, luciferase luminescence, 8 h; in the data active = inhibition above about 50%
HIF-2a inh – blocks HIF-2a reporter activity; inhibition, % at 18.8 µM; 786-0 RCC cells HIF-2a reporter, luciferase luminescence, overnight; 360,000 compounds, 0.72% hits; AID 624352;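 active = inhibition of the luminescence signal of 40% or more relative to plate controls, in a single-dose primary screen at 18.75 µM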
Peg3 prom inh – inhibitors of Peg3 promoter; inhibition, % at 20 µM; HeLa PEG-Prom luciferase reporter, luminescence, overnight; 360,000 compounds, 1.7% hits;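 active = inhibition of at least 50% at 20 µM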
TROY NFkB inh – inhibitors of TROY-dependent NF-kB signaling; 360,000 compounds, 0.98% hits; inhibition, % at 10 µM; Q293 LMP1-TROYcd NF-kB luciferase reporter, 4 h;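 active = compounds whose plate-normalised and pattern-corrected inhibition of the luciferase reporter signal at the single screening dose is 50% or more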
* hit, by the source's call.

CCC(=O)N/N=C/c1ccc(-c2ccc([N+](=O)[O-])cc2)o1 was read as CF NFkB inh -16, KKLEB cytotox 6, TWEAK Fn14 block -2, HIF-2a inh -50, Peg3 prom inh -36 and TROY NFkB inh -5.
`O=c1[nH]c(-c2ccccn2)cc2ccccc12` gave CF NFkB inh -29, KKLEB cytotox -6, TWEAK Fn14 block 79*, HIF-2a inh -208, Peg3 prom inh -176 and TROY NFkB inh 36.
O=C(CN(C(=O)c1ccccc1Cl)C1CCCCC1)Nc1ccc(Cl)c([N+](=O)[O-])c1 was read as CF NFkB inh 4, KKLEB cytotox -32, TWEAK Fn14 block 40, HIF-2a inh 18, Peg3 prom inh 31 and TROY NFkB inh 10.
`Cc1ccc(NC(=O)Cc2c(C(=O)O)n(C)c3ccccc23)cc1F` gave CF NFkB inh 1, KKLEB cytotox -6, TWEAK Fn14 block -10, HIF-2a inh 5, Peg3 prom inh 7 and TROY NFkB inh 12.
Screening CN(C)CCNS(=O)(=O)c1ccc(N2CCN(c3ccc(F)cc3)CC2)c([N+](=O)[O-])c1 returned CF NFkB inh 15, KKLEB cytotox -15, TWEAK Fn14 block 5, HIF-2a inh 11, Peg3 prom inh 63* and TROY NFkB inh 8.
Screening O=C(O)CCN1C(=O)S/C(=C\c2cccnc2)C1=O returned CF NFkB inh -10, KKLEB cytotox 4, TWEAK Fn14 block -2, HIF-2a inh 3, Peg3 prom inh 6 and TROY NFkB inh 79*.
Screening O=C(/C=C/c1cccc([N+](=O)[O-])c1)c1ccco1 returned CF NFkB inh 3, KKLEB cytotox -6, TWEAK Fn14 block 31, HIF-2a inh 7, Peg3 prom inh 7 and TROY NFkB inh 12.
O=NN(C(=O)NCc1cccnc1)C1CCCCC1 was read as CF NFkB inh -14, KKLEB cytotox 6, TWEAK Fn14 block 4, HIF-2a inh 1, Peg3 prom inh -13 and TROY NFkB inh 58*.
Screening Cc1c(NC(=O)c2cccc(NC(=O)COc3ccccc3C#N)c2)c(=O)n(-c2ccccc2)n1C returned CF NFkB inh -23, KKLEB cytotox -5, TWEAK Fn14 block -12, HIF-2a inh 45*, Peg3 prom inh 0 and TROY NFkB inh -59.
For CC1(C)N=C(N)N=C(N)N1c1ccc(OCC(=O)Nc2ccccc2)c(Cl)c1 the results were CF NFkB inh -45, KKLEB cytotox 5, TWEAK Fn14 block 19, HIF-2a inh 31, Peg3 prom inh 10 and TROY NFkB inh 10.
`COC(=O)N1C(=O)[C@](c2ccccc2)(C2CCCCC2)N1C(=O)OC` gave CF NFkB inh 40, KKLEB cytotox 8, TWEAK Fn14 block 51*, HIF-2a inh 26, Peg3 prom inh 42 and TROY NFkB inh 17.
For O=c1c2c3nc4ccccc4nc3n(-c3ccc4c(c3)OCCO4)c2ncn1C1CCCC1 the results were CF NFkB inh 16, KKLEB cytotox -12, TWEAK Fn14 block -9, HIF-2a inh -1, Peg3 prom inh 59* and TROY NFkB inh 7.
Screening C[C@H](CO)N1C[C@H](C)[C@@H](CN(C)C(=O)c2ccccn2)Oc2cc(Br)ccc2S1(=O)=O returned CF NFkB inh 4, KKLEB cytotox -6, TWEAK Fn14 block 10, HIF-2a inh 3, Peg3 prom inh 4 and TROY NFkB inh 2.
CC(=O)N1CCN(c2ccc(S(=O)(=O)NCCN(C(C)C)C(C)C)cc2[N+](=O)[O-])CC1 was read as CF NFkB inh -1, KKLEB cytotox 11, TWEAK Fn14 block -2, HIF-2a inh 17, Peg3 prom inh 1 and TROY NFkB inh 7.
For O=C(NC(=S)Nc1ncc(Br)cc1Br)c1ccccc1 the results were CF NFkB inh 5, KKLEB cytotox -12, TWEAK Fn14 block 31, HIF-2a inh -193, Peg3 prom inh -310 and TROY NFkB inh -25.
Screening O=C(/C=C/c1ccc(O)c(O)c1)c1ccccc1O returned CF NFkB inh 5, KKLEB cytotox -9, TWEAK Fn14 block 35, HIF-2a inh -245, Peg3 prom inh -216 and TROY NFkB inh -13.
`Cc1ccccc1NC(=S)NNc1ncc(C(F)(F)F)cc1Cl` gave CF NFkB inh 13, KKLEB cytotox -1, TWEAK Fn14 block -9, HIF-2a inh -9, Peg3 prom inh -16 and TROY NFkB inh -13.
CN(C)c1cccc(C(=O)N/N=C/c2ccccc2F)c1 was read as CF NFkB inh -16, KKLEB cytotox -5, TWEAK Fn14 block 89*, HIF-2a inh -10, Peg3 prom inh 19 and TROY NFkB inh 56*.
Screening C#CCOCCOCCOCCNc1nc(N2CCN(C(=O)CCCCCCCCCCNC(=O)[C@H]([C@@H](C)CC)n3cc(CCCCCN)nn3)CC2)nc(N2CCN(C(=O)CCCCCCCCCCNC(=O)[C@H](CO)n3cc(CCCCCN)nn3)CC2)n1 returned CF NFkB inh -22, KKLEB cytotox -6, TWEAK Fn14 block -21, HIF-2a inh -3, Peg3 prom inh 99* and TROY NFkB inh 21.
`Cc1oc2c(Cl)c(Cl)c(O)c(CN(C)C)c2c1C(=O)c1ccc(Cl)cc1` gave CF NFkB inh 51*, KKLEB cytotox 13, TWEAK Fn14 block 75*, HIF-2a inh 21, Peg3 prom inh -7 and TROY NFkB inh 48.
COc1ccc(S(=O)(=O)Nc2c(NC3CCCCC3)c3ccccc3oc2=O)cc1 was read as CF NFkB inh 14, KKLEB cytotox -3, TWEAK Fn14 block 2, HIF-2a inh 5, Peg3 prom inh -2 and TROY NFkB inh -6.
Screening COCCNc1nc(NCc2ccccc2F)c2sccc2n1 returned CF NFkB inh 7, KKLEB cytotox 4, TWEAK Fn14 block -19, HIF-2a inh 4, Peg3 prom inh 13 and TROY NFkB inh 19.
